An excerpt weighted towards active compounds, which were near 11% of everything screened.
MCF10A rerep = A quantitative high throughput screen for small molecules that induce DNA re-replication in MCF 10a normal breast cells | MCF 10A DNA re-replication, Hoechst nuclear intensity, 48 h | Potency, µM (doses to about 46.1 µM), inactives show at the highest dose activity, positive = re-replication, actives largely listed as activators | hit rate 2.9% among 350,000; further: potency means the concentration at half of the fitted maximal effect; % of control where 0% means no effect; nearly all actives have a fitted effect of over 50% in size
RORg inh = qHTS for inhibitors of ROR gamma transcriptional activity; Nuclear receptor ROR-gamma (Mus musculus), P51450; Drosophila S2 Gal4-RORgamma UAS-luciferase reporter, 20 h; Potency, µM (titrated, usually from 53.6 µM), for inactives: at the top dose activity change, negative = inhibition, most hits filed as inhibitors; hit rate 5.4% among 310,000; AID 2551, 2010; further: potency means the concentration at half of the fitted maximal effect; on the % scale 0 is the no-effect control and ±100 the full control effect; nearly all actives have a fitted effect of over 60% in size
Target sequence (P51450 whole entry, looked up, the tested form may be a part): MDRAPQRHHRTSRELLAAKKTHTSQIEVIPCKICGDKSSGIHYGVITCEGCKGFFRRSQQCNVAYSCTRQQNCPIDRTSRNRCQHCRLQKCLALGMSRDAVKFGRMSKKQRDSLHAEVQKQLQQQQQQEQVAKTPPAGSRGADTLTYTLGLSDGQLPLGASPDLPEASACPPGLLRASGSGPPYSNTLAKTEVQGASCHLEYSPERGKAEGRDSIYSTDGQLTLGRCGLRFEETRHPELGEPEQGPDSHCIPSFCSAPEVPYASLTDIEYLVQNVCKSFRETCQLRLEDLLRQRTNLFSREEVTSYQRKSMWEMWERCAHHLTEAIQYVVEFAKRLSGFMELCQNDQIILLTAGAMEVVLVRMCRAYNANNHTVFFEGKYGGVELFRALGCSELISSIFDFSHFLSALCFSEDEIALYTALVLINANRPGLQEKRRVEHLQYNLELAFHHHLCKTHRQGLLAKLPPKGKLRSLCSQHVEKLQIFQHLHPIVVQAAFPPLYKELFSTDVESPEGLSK
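Stable Schneider cell line, Gal4 DNA-binding domain fused to ROR gamma, UAS-luciferase. Cmpd 1 hr RT → CuSO4 700 uM final → 20 hr RT → luciferase reagent 10 min → luminescence.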
SW480 rereplic = A quantitative high throughput screen for small molecules that induce DNA re-replication in SW480 colon adenocarcinoma cells | SW480 DNA re-replication, Hoechst DNA content imaging, 48 h | Potency, µM (top dose mostly 46.1 µM), without a hit: at the top dose re-replication activation, hits mostly activators | hit rate 1.8% among 340,000; further: potency means the concentration at half of the fitted maximal effect; % of control where 0% means no effect; nearly all actives have a fitted effect of over 55% in size
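Per well, 250 cells were exposed to pinned compound for 48 hr. Nuclear DNA was visualised with Hoechst (40 min, 37 C) and total object intensity recorded by fluorescence scanning.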
VP16 counter = VP16 counterscreen qHTS for inhibitors of ROR gamma transcriptional activity. hit rate 3.5% among 310,000. Drosophila S2 Gal4-VP16 UAS-luciferase, luminescence, 20 h. AID 2546, 2010. Potency, µM (top dose mostly 53.6 µM), inactives show at the top dose activity, negative = inhibition, hits mostly inhibitors;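 further: Gal4-VP16 expression switched on by copper sulfate through the metallothionein promoter; potency means the concentration at half of the fitted maximal effect; on the % scale 0 is the no-effect control and ±100 the full control effect; nearly all actives have a fitted effect of over 50% in size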
IL1B secr inh = qHTS for Inhibitors of Inflammasome Signaling: IL-1-beta AlphaLISA Primary Screen | THP-1 LPS/ATP IL-1B secretion, AlphaLISA, 16 h; active compounds read low | activity change, % at 57.5 µM | hit rate 4.7% among 360,000; in the data active means activity change below about -50%; inconclusive means mostly about -30% to -49%; further: on the % scale 0 is the no-effect control and ±100 the full control effect
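Secreted IL-1B measured by AlphaLISA bead assay after 16 h compound exposure of THP-1 cells; compounds (final up to 57.5 uM) added 1 h before LPS (250 ng/mL) and ATP (1.25 mM) stimulation; lower signal means less secretion.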
Active calls of the source: *; [ ] = another dose, or the depositor's remark. Unless noted, the call rests on the fitted dose curve; in most records, active means well fitted curve in the direction sought with a large enough effect; inconclusive means small, poorly fitted or top-dose-only effect, or another doubt; inactive means no such curve, though single readings can be large; an effect the other way counts as inactive or inconclusive.

For COc1ccc2[nH]c3c(c2c1)CCN1C(=O)C(CC(=O)NCC24CC5CC(CC(C5)C2)C4)C[C@H](C(=O)N(C(C)C)C(C)C)[C@@]31C (some centres undefined) the results were MCF10A rerep inconclusive, SW480 rereplic inconclusive and IL1B secr inh -71.8*.
Screening Cc1ccc(Nc2c(-c3ccc(N4CCOCC4)cc3)nc3cnccn23)cc1 returned MCF10A rerep 18.4µM*, RORg inh 40.3%, SW480 rereplic inconclusive, VP16 counter 14.2% and IL1B secr inh -14.1.
For O=C(Nc1ccn(CCCNCc2ccccn2)c(=O)n1)OCc1ccccc1 the results were MCF10A rerep -8.4%, SW480 rereplic -22.3% and IL1B secr inh 21.2.
`C#CCCCO/N=C1/C[C@@H](O)[C@@H](O)[C@@H]2[C@@H]3C(=O)N([C@@H](C)c4ccccc4)C(=O)[C@H]3CC[C@H]12` gave RORg inh 4.1%[10 µM] and VP16 counter -7.1%[10 µM].
Screening CN(C)c1ccc(NC(=O)c2cn(-c3ccccc3)nc2-c2cccs2)cc1 returned MCF10A rerep 17.8%, RORg inh -2.2%, SW480 rereplic -0.1%, VP16 counter 9.2% and IL1B secr inh inconclusive.
For Cc1oc(-c2ccc(Cl)cc2)nc1CN1CCCC(C(=O)NCc2ccccn2)C1 (centres undefined) the results were MCF10A rerep 1.6%, RORg inh inconclusive, SW480 rereplic -3.0%, VP16 counter -5.1% and IL1B secr inh -19.7.
COc1cc(OC)cc(C(=O)O/N=C(\N)c2ccccn2)c1 was read as MCF10A rerep -1.5%, RORg inh -34.2%, SW480 rereplic -1.5%, VP16 counter -6.3% and IL1B secr inh -10.7.
Screening Cc1ccc(-n2c(C)cc(/C=N/NC(=O)CN(c3ccc(C)cc3C)S(C)(=O)=O)c2C)cc1 returned MCF10A rerep 8.1%, RORg inh inconclusive, SW480 rereplic 18.9%, VP16 counter -20.7% and IL1B secr inh inconclusive.
O=C(Cn1cnc2c(oc3nc4c(cc32)CCCC4)c1=O)Nc1ccccc1 was read as MCF10A rerep inconclusive, RORg inh -26.9%, SW480 rereplic inconclusive, VP16 counter -23.1% and IL1B secr inh 13.6.
`C(=N\Nc1nc2ccccc2[nH]1)/c1ccc2ncccc2c1` gave MCF10A rerep inconclusive, RORg inh -44.2%, SW480 rereplic -50.9%, VP16 counter -28.4% and IL1B secr inh 0.1.
CCC/C=C(\CCC)C(NS(=O)(=O)c1cccc2cccnc12)c1ccc(-c2ccccc2)cc1 (centres undefined) was read as RORg inh -24.1% and VP16 counter -5.2%.
`CCc1nnc(NC(=O)c2cc(S(=O)(=O)N3CCOCC3)ccc2N2CCCCC2)s1` gave MCF10A rerep 4.5%, RORg inh -2.8%, SW480 rereplic -3.8%, VP16 counter 1.3% and IL1B secr inh -70.4*.
`COc1cccc(C(=O)N2N=C(c3ccccn3)CC2(O)C(F)(F)F)c1` (centres undefined) gave MCF10A rerep inconclusive, RORg inh 2µM*, SW480 rereplic inconclusive, VP16 counter 5.01µM* and IL1B secr inh 123.0.
Screening O=C(Nc1ccc2c(c1)OCO2)c1cc(C2CCCCN2S(=O)(=O)c2cccs2)on1 (centres undefined) returned IL1B secr inh -14.3.
O=C1NC[C@@H](CCCCN2C[C@H](Cc3ccc(O)cc3)N(CCc3ccc(O)cc3)C(=O)C2=O)N(Cc2ccccc2)C1=O was read as IL1B secr inh -2.8.
For COc1ccc(N2CCN(c3ncnc4c3[nH]c3ccccc34)CC2)cc1 the results were MCF10A rerep 5.9%, RORg inh inconclusive, SW480 rereplic -0.9%, VP16 counter 7.08µM* and IL1B secr inh -29.6.
For CCCCC(=O)Nc1ccc(NC(=S)NC(=O)CC)cc1OC the results were MCF10A rerep -0.1%, RORg inh 12.6µM*, SW480 rereplic 0.9%, VP16 counter -1.3% and IL1B secr inh -0.9.
Cc1onc(-c2ccccc2)c1C(=O)N/N=C/c1cn(C)c2ccccc12 was read as MCF10A rerep -23.9%, RORg inh 11.2µM*, SW480 rereplic -5.0%, VP16 counter inconclusive and IL1B secr inh 30.1.
For CCOC(=O)Nc1ccc2c(c1)Nc1ccccc1S2 the results were MCF10A rerep 2.7%, RORg inh 31.2%, SW480 rereplic 4.6%, VP16 counter -12.6% and IL1B secr inh -65.6*.
For CN(c1ccccc1)S(=O)(=O)c1ccc(NC(=O)c2ccc(F)cc2)cc1 the results were MCF10A rerep inconclusive, SW480 rereplic 9.2% and IL1B secr inh -85.7*.
For COc1ccc(-c2nc(-c3cccc(C)c3)no2)cc1OC the results were MCF10A rerep -25.3%, RORg inh inconclusive, SW480 rereplic -1.6%, VP16 counter inconclusive and IL1B secr inh -21.2.
For CCN1CCN(c2ccc(S(=O)(=O)N3CCCCC3)cc2NC(=O)c2ccccc2)CC1 the results were MCF10A rerep 2.6%, SW480 rereplic -0.9% and IL1B secr inh -14.5.
COc1ccc(C(=O)OCC(=O)c2ccc(CNC(C)=O)s2)cc1 was read as MCF10A rerep 1.4%, SW480 rereplic -4.9% and IL1B secr inh 4.9.
`OC(c1cc(F)cc(Cl)c1)c1ncc(-c2ccccc2Cl)[nH]1` (centres undefined) gave IL1B secr inh 4.1.
`N#CC1=C(N)Oc2ccc3ccccc3c2C1c1cccnc1` (centres undefined) gave MCF10A rerep 1.64µM*, RORg inh -19.4%, SW480 rereplic 4.61µM*, VP16 counter -10.0% and IL1B secr inh 0.0.
Screening COc1ccc(NC(=O)c2ccc3c(=O)n(-c4ccc(OC)cc4OC)c(=S)[nH]c3c2)cc1 returned MCF10A rerep 3.6%, RORg inh 5.01µM*, SW480 rereplic -10.7%, VP16 counter 11.2µM* and IL1B secr inh 67.9.
For CCOC(=O)Nc1ccc2nc(-c3cscn3)[nH]c2c1 the results were IL1B secr inh 4.5.
For Oc1ccccc1Nc1nc(NCc2ccccc2)c2ccccc2n1 the results were MCF10A rerep 16.4µM*, RORg inh inconclusive, SW480 rereplic 16.0%, VP16 counter 22.4µM* and IL1B secr inh -100.6*.
Cc1ccc(C(=O)Nc2cc3ccccc3oc2=O)cc1 was read as MCF10A rerep 18.4µM*, RORg inh 1.58µM*, SW480 rereplic 2.91µM*, VP16 counter inconclusive and IL1B secr inh 36.6.
CCCOc1ccc(CCc2n[nH]c(=S)n2Cc2ccccc2)cc1 was read as MCF10A rerep 20.6µM*, RORg inh 2µM*, SW480 rereplic 1.8%, VP16 counter 1.26µM* and IL1B secr inh -9.6.
`O=c1[nH]c(CN2CCN(c3ccccc3)CC2)nc2scc(-c3ccccc3)c12` gave MCF10A rerep 5.17µM*, RORg inh inconclusive, SW480 rereplic inconclusive, VP16 counter -14.4% and IL1B secr inh 0.0.

Assay outcomes deposited in PubChem BioAssay by National Center for Advancing Translational Sciences (NCATS).
